Bioassay records (PubChem)
ELG1 genotoxic: induces genotoxicity in HEK293T cells with luciferase-tagged ELG1; 330,000 tested, 1.3% active; Potency, µM (doses to about 46 µM), for inactives: top-dose activity change, positive = activation, actives largely listed as activators; AID 504466; HEK293T ELG1-luciferase reporter, luminescence, 16 h; also: % of control where 0% means no effect; nearly all actives have a fitted effect of over 60% in size
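DMSO vehicle served as control against compound-treated ELG1-luciferase HEK293T cells; exposure lasted 16 hr at 37 °C and 5% CO2, followed by ONE-Glo luminescence detection after 30 min.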
FLuc modulator: inhibits or activates purified firefly luciferase, miR-21 counter-screen | 360,000 tested, 6.9% active | Potency, µM (highest dose often 57.5 µM), without a hit: at the top dose activity change, negative = inhibition, actives largely listed as inhibitors | purified FLuc, Km substrates, luminescence inhibition | P08659;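 also: plate controls were vehicle for no effect and reference inhibitor for full effect; nearly all actives have a fitted effect of over 55% in size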
Target sequence (P08659 whole entry, looked up): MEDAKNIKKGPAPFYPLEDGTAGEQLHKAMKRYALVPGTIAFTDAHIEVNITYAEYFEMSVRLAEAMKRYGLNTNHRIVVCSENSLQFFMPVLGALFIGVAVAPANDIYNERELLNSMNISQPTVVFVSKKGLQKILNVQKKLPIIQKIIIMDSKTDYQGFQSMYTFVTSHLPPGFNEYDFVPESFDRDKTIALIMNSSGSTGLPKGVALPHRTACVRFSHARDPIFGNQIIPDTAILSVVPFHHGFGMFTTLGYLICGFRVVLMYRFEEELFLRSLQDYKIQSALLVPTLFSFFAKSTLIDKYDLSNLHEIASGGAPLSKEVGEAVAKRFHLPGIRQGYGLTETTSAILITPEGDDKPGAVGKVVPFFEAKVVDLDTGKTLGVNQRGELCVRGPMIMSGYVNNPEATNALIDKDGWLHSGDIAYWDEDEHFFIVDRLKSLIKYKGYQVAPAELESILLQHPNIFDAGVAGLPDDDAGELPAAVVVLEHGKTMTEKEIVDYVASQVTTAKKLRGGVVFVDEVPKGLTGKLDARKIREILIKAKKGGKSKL
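Purified P. pyralis luciferase, 10 nM final, with Km-level 10 uM D-luciferin and 10 uM ATP in 50 mM Tris acetate pH 7.5, 10 mM Mg acetate, 0.01% Tween-20, 0.05% BSA; 6-point qHTS titration about 60 µM downward; luminescence read.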
SMN2 splice enh: enhancers of SMN2 splice variant expression; HEK293 SMN2-luciferase splicing reporter, luminescence, 30-36 h; Potency, µM (doses to about 46.1 µM), for the others: top-dose activity change, positive = activation, actives largely listed as activators; 210,000 tested, 2.8% active; AID 1458; also: % of control where 0% means no effect; nearly all actives have a fitted effect of over 55% in size
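HEK293 cells carry an SMN2 minigene-luciferase reporter in which exon 7 inclusion puts luciferase in frame. Cells were seeded at 2000 cells/well, attached for 10-12 hours, then exposed to compounds for 30-36 hours at 37C before ONE-Glo luminescence.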
p53 reactivation: restores transcriptional activity of mutant p53; H1299 p53-A138V BP100-luciferase reporter, luminescence, 24 h; Potency, µM (doses to about 92.2 µM), for the others: at the highest dose activity change, positive = activation, usual class: activators; 320,000 tested, 0.063% active; AID 504706; also: % of control where 0% means no effect; nearly all actives have a fitted effect of over 45% in size
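H1299 (p53-null), stable ts p53-A138V + BP100-Luc; 1000 cells/well, Opti-MEM/10% FBS; cpd 4 pt, 1:5; 24 h, 37 deg C, 5% CO2; detection reagent 10 min RT; luminescence.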
Rab9 prom act: activators of Rab9 promoter; Huh7 Rab9 promoter-luciferase reporter, luminescence, 24 h; 320,000 tested, 2.8% active; Potency, µM (top dose mostly 9.22 µM), without a hit: at the top dose activation, negative = inhibition, hits mostly activators; AID 485297; also: % of control where 0% means no effect; nearly all actives have a fitted effect of over 60% in size
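Quantitative HTS format; Huh7 Rab9-luciferase reporter cells (1500/well) receive compound 2 h post-plating, incubate 24 h at 37 °C, then get luciferase reagent for 10 min before luminescence reading.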
NPC1 prom act: activates the NPC1 promoter. 320,000 tested, 2.4% active. Potency, µM (doses to about 9.22 µM), without a hit: top-dose activation, hits mostly activators. Huh7 NPC1 promoter luciferase reporter, 24 h; also: % of control where 0% means no effect; nearly all actives have a fitted effect of over 60% in size
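Cells: Huh7 expressing luciferase under the NPC1 promoter, 1500/well. Seeded 2 h, compound added, incubated 24 h at 37 °C. Luciferase reagent, 10 min ambient, then luminescence.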
* hit, by the source's call; ? = inconclusive; nt = not tested or not shown; [ ] = another dose, or the depositor's remark. The list is not random: actives were taken first. Their share in the collection is about 7.3%. Calls follow the shape of the dose curve; as a rule, active = well fitted curve in the direction sought with a large enough effect; inconclusive = small, poorly fitted or top-dose-only effect, or another doubt; inactive = no such curve, though single readings can be large; an effect the other way counts as inactive or inconclusive. Potency is read from the fitted curve at half-maximal effect.

SMILES | ELG1 genotoxic | FLuc modulator | SMN2 splice enh | p53 reactivation | Rab9 prom act | NPC1 prom act
Cc1c(Cl)cccc1N1C(N)=C(C#N)C(c2cc(CN3CCOCC3)cs2)C2=C1CCCC2=O (stereo unspecified) | nt | 7% | -17% | nt | nt | nt
Cc1ccc(N2CC(NC(=O)c3ccc4c(c3)OCO4)CC2=O)cc1 (stereo unspecified) | nt | -2% | nt | nt | nt | nt
COc1ccccc1N/C=C/c1onc(C)c1[N+](=O)[O-] | ? | 0.3µM* | 1.1µM* | nt | 0.4µM* | 1µM*
Cc1c(/C=N\NC(=O)c2ccc(F)cc2)cnn1C | -1% | -19% | -7% | 6% | -2% | -3%
O=C(NCc1ccccc1)Nc1cccn(Cc2ccc(Cl)cc2)c1=O | -1% | ? | nt | 7% | -29% | -11%
Oc1c(/C=N/c2ccccn2)sc2ccccc12 | ? | 0.54µM* | nt | ? | ? | 22%
Clc1ccc(-c2cn3ccccc3n2)cc1 | ? | 0.67µM* | nt | 5% | 0.45µM* | 0.71µM*
Cc1ccccc1OCC1CO1 (stereo unspecified) | nt | nt | -14% | nt | nt | nt
COc1ccc(C(=O)/C=C\c2ccc(NC(=O)c3cccs3)cc2)cc1 | 4% | ? | -29% | 0% | 3% | -5%
N/C(=N\OC(=O)C12CC3CC(CC(C3)C1)C2)c1cccnc1 | 3% | 15µM* | 24% | 5% | 7% | 9%
O=C(/C=C/c1ccc(NC(=O)c2ccccc2-c2ccccc2C(=O)O)cc1)c1ccccc1 | -5% | 19µM* | nt | -52% | 21% | 7%
Cc1cccc(C(=O)OCc2cc(=O)oc3c(C)c(C)ccc23)c1O | 9% | 1% | nt | 15% | ? | ?
CC(C)(C)c1ccc(C(=O)c2c[nH]c(C(=O)NCc3cccnc3)c2)cc1 | -5% | 7.6µM* | -6% | 17% | 24% | 17%
O=[N+]([O-])c1ccc(O)c(Nc2ncnc3ccccc23)c1 | 1% | 0.54µM* | nt | -2% | 14% | ?
O=C(NC(=S)Nc1ccc2c(c1)OCCO2)c1ccc(F)cc1Cl | ? | 13µM* | 13µM* | ? | 27% | 25%
CCc1cccc(NC(=O)c2sc3nc4n(c(=O)c3c2C)CCC4)c1 | ? | 17µM* | nt | 24% | 2.8µM* | 2µM*
Nc1c(C(=O)C2CC2)sc2nc3c(cc12)CCC3 | ? | 8.5µM* | nt | 17% | ? | 2.5µM*
CC(NC(=O)c1ccc2c(=O)n3c(nc2c1)CCCCC3)c1ccccc1 (stereo unspecified) | -2% | -3% | nt | 0% | 3% | 1%
O=C(O)/C=C/c1cccc(OCc2ccccc2)c1 | 5% | 13µM* | -7% | -1% | 20% | 7%
COc1ccccc1C(=O)NCCCNc1ccc([N+](=O)[O-])cc1 | -4% | -3% | -5% | 0% | -7% | 1%
CS(=O)(=O)CC[C@@H](C(=O)NCCc1ccccc1)N1Cc2ccccc2C1=O | nt | 0% | -3% | nt | nt | nt
O=C(/C=C/c1cccs1)Nc1scc(-c2ccccc2)c1C(=O)O | ? | 3.8µM* | 11µM* | 22% | 1.1µM* | 1.4µM*
CC(C)C(=O)Nc1ccc(NC(=O)c2cccc(F)c2)cn1 | ? | ? | 10% | 17% | 2.8µM* | 27%
O=C(CNC(=O)/C(=C/c1ccccc1)NC(=O)c1ccc(Br)cc1)OCc1ccccc1 | -1% | 0% | 0% | -3% | -1% | -3%
CCN1CCN(c2ccc(NC(=O)c3ccc4c(c3)OCCO4)cc2C)CC1 | ? | 6.7µM* | nt | ? | 1.6µM* | 2.8µM*
SMILES | ELG1 genotoxic | FLuc modulator | SMN2 splice enh | p53 reactivation | Rab9 prom act | NPC1 prom act
CC1=C(C(=O)Nc2cccc(C(F)(F)F)c2)C2(CCN(C(C)C)CC2)OC1=O | nt | 1% | nt | nt | nt | nt
Cn1c(C[C@@H](O)c2nc3ccccc3n2C)nc2ccccc21 | nt | nt | -3%[9.22 µM] | nt | nt | nt
CC(C)Cn1nc(NC(=O)C2CCCO2)c2cc3ccccc3nc21 (stereo unspecified) | -1% | -1% | -9% | -12% | 1% | 0%
CCOC(=O)Cc1cc(C(=O)Nc2ccc(Br)cc2)sc1-c1ccc(C)cc1 | nt | 4% | -24% | nt | nt | nt
O=C(/C=C/c1ccccc1[N+](=O)[O-])c1ccc(F)cc1 | ? | 13µM* | -13% | 4% | 26% | 15%
O=C(COC(=O)c1cccnc1Cl)Nc1ccc2c(c1)OCCO2 | 7% | 8.5µM* | 5% | 10% | -2% | -2%
Cc1ccc(NC(=O)C2=CN3CCS(=O)(=O)N=C3C=C2)cc1 | 2% | nt | nt | 1% | nt | nt
CCOC(=O)N/N=C(\C)c1ccc(Br)cc1 | ? | 17µM* | -11% | 23% | 17% | 12%
O=C(O)Cc1ccc(NC(=O)c2cccc(NC(=O)c3ccco3)c2)cc1 | 4% | 17µM* | nt | 2% | -2% | -3%
COc1ccc(Cl)cc1-c1nc(SCC(=O)N(C)C2CCS(=O)(=O)C2)n[nH]1 (stereo unspecified) | 0% | nt | nt | 8% | nt | nt
Cc1cc2oc(C(=O)Nc3sc4c(c3C(=O)NCC3CCCO3)CCCC4)cc(=O)c2cc1C (stereo unspecified) | nt | -4% | -10% | nt | nt | nt
O=C(Nc1nc(=S)ss1)c1ccc(Cl)cc1Cl | 1% | 15µM* | ? | -4% | ? | ?
COc1ccccc1NC(=O)Cn1c(=O)n(Cc2nc(-c3ccccc3)no2)c(=O)c2ccccc21 | nt | 6% | nt | nt | nt | nt
CC(=O)Nc1ccc(NC(=O)c2ccco2)cc1 | ? | ? | 18µM* | 10% | ? | 22%
COc1ccc(NC(=O)Cc2coc3cc(C)ccc23)cc1S(=O)(=O)N1CCOCC1 | 2% | 15µM* | -5% | -12% | 20% | 13%
Cn1c(N)c(C(=O)Nc2ccc3ccccc3c2)sc1=S | ? | ? | ? | ? | 2.2µM* | 1.8µM*
S=C(c1ccc(OCc2ccccc2)cc1)N1CCCC1 | ? | 19µM* | nt | 7% | ? | ?
CC(C)/C=N/Nc1nc(-c2ccc(Br)cc2)cs1 | ? | 7.6µM* | 5% | ? | ? | ?
Cc1ccc(-c2nnc(SCC(=O)Nc3ccc4c(c3)oc3ccccc34)n2C)c(Cl)c1 | 0% | 9.5µM* | -83% | 3% | 3% | 8%
CN(C)c1ccnc2sc(C(N)=O)c(N)c12 | -25% | -6% | 1% | 3% | 13% | 17%
Cc1ccc(N/C=C/C(=O)c2cccs2)cc1 | 0.16µM* | 0.12µM* | 2µM* | -7% | 0.14µM* | ?
CC1(C)Cc2c(cnn2-c2ccc(F)cc2)C(NC(=O)CN2CCCCC2=O)C1 (stereo unspecified) | 6% | 19µM* | nt | 1% | -9% | 0%
CCCn1c(-c2ccc(F)cc2)nc2c(NCCCN(C)C)nc(C)nc21 | nt | nt | -9% | nt | nt | nt
O=C(CSc1nc(-c2ccccc2)nc2c1Cc1ccccc1O2)Nc1ccc(C(=O)O)cc1 | 0% | 7.6µM* | -15% | 7% | 7% | 4%
Clc1ccc(-c2nnc(N3CCCC3)nn2)cc1 | ? | 1.2µM* | 6.3µM* | nt | 0.32µM* | ?
